Compound activity deposited in PubChem BioAssay by several laboratories.
Rows were chosen to be rich in hits. Some 1.5% of all compounds tested hit in one or more screens of this group.
DUSP3 inh: inhibitors of human VHR1 phosphatase (DUSP3); inhibition, % at 13.3 µM; 0.52% of 290,000 active; P51452; recombinant VHR phosphatase, pNPP absorbance; in the data active means inhibition above about 50%
Target sequence (P51452 whole entry, looked up): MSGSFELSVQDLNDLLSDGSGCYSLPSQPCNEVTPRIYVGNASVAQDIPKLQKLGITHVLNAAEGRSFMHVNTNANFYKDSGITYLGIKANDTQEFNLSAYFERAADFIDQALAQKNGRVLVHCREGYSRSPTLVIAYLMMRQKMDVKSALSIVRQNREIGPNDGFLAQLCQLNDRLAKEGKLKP
SSB-PriA inh: K. pneumoniae PriA-SSBct interaction inhibition; 0.6% of 430,000 active; AlphaScreen SSBct-PriA binding, biotinylated peptide; inhibition, % at 33 µM; AID 1272365; in the data active means inhibition mostly above about 37%, no sharp cut-off; inactive means mostly below about 20%
Sa ugtP lethal: compounds lethal to S. aureus RN4220 ugtP deletion mutant; OD600 growth, 16 h; growth inhibition, % (concentration not given with the values); 0.54% of 330,000 active; AID 1259309; in the data active means growth inhibition above about 68%
CCHF vOTU inh-1: blocks the CCHF virus ovarian tumor domain protease | CCHFV vOTU protease, Pep-AMC fluorescence | inhibition, % at 11.5 µM | 0.55% of 370,000 active
RN4220 kill: S. aureus RN4220 growth inhibition; OD600, 16 h; inhibition, % (concentration not given with the values); 0.33% of 330,000 active; in the data active means inhibition above about 85%
CCHF vOTU inh-2: confirmation of CCHF virus vOTU protease inhibitors. Recombinant CCHFV vOTU, Pep-AMC fluorescence. 17% of 1,900 active. inhibition, % at 11.5 µM. AID 686976. shares compounds with CCHF vOTU inh-1
Of the large screens only hits and unclear results are named; the others gave an inactive call (follow-up assays come after a bar, where shown). Unless noted, no stated cut-off is given here; in the data, active means inhibition above about 30%; inactive means the rest.

O=C(CN1CC(=O)Oc2ccccc21)OCC(=O)c1ccc(Cl)cc1	none (no result: DUSP3 inh, Sa ugtP lethal, CCHF vOTU inh-1, RN4220 kill)
Cc1ccc(S(=O)(=O)/N=C2\C=C(NS(=O)(=O)c3ccccc3)C(=O)c3ccccc32)cc1	CCHF vOTU inh-1 51.3 (no result: DUSP3 inh, SSB-PriA inh, Sa ugtP lethal, RN4220 kill) | CCHF vOTU inh-2 inactive
CCCCCCCCCC(=O)N[C@@H]1c2cc(OC)c(OC)cc2C[C@H]1O	CCHF vOTU inh-1 31.3 (no result: DUSP3 inh) | CCHF vOTU inh-2 inactive
O=C1c2ccccc2-c2onc3ccc(N4CCCC4)c1c23	none
COc1ccc(C(=O)NNC(=S)NC(=O)c2ccc(Cl)cc2)cc1	none (no result: DUSP3 inh)
CSc1ccccc1NC(=O)CN(C)C(=O)COc1cccc2cccnc12	CCHF vOTU inh-1 33 (no result: DUSP3 inh) | CCHF vOTU inh-2 inactive
O=S(=O)(c1ccccc1S(=O)(=O)N1CCCCC1)N1CCCCC1	none (no result: CCHF vOTU inh-1)
CC(=O)Nc1ccc2c(c1)CCN2C(=O)c1ccco1	none (no result: DUSP3 inh, Sa ugtP lethal, CCHF vOTU inh-1, RN4220 kill)
CCN(CC)c1ccc(NC(=O)COC(=O)C2CCN(c3ccc(C(F)(F)F)cn3)CC2)cc1	none (no result: DUSP3 inh)
CC(=O)N(C)C1=C(N2CCOCC2)C(=O)c2ccccc2C1=O	none (no result: CCHF vOTU inh-1)
O=C(N/N=C\c1c[nH]c2ccccc12)c1ccc(O)cc1	CCHF vOTU inh-1 32 (no result: SSB-PriA inh, Sa ugtP lethal, RN4220 kill) | CCHF vOTU inh-2 inactive
O=[N+]([O-])c1ccc(N/N=C/c2ccc(O)c(O)c2O)c(S(=O)(=O)N2CCOCC2)c1	CCHF vOTU inh-1 34 (no result: SSB-PriA inh, Sa ugtP lethal, RN4220 kill) | CCHF vOTU inh-2 inactive
CC(C)C[C@@H](COCc1ccc(F)cc1)N1CCN(C(=O)c2cccc(C(F)(F)F)c2)CCC1=O	CCHF vOTU inh-1 31 (no result: DUSP3 inh, SSB-PriA inh, Sa ugtP lethal, RN4220 kill) | CCHF vOTU inh-2 inactive
CC1=NN(c2ccc(Cl)cc2)C(=O)C1C(c1ccccc1O)c1c(C)[nH]n(-c2ccc(Cl)cc2)c1=O (stereo not given)	none (no result: CCHF vOTU inh-1)
CCOC(=O)[C@@H]1CCc2sc(NC(=O)Cc3csc(NC(=O)Cc4ccccc4)n3)nc21	none (no result: DUSP3 inh, Sa ugtP lethal, CCHF vOTU inh-1, RN4220 kill)
Cc1ccc2c(c1)c1c(n2CC(O)CNCC2CCCO2)CCCC1 (stereo not given)	none (no result: DUSP3 inh, Sa ugtP lethal, CCHF vOTU inh-1, RN4220 kill)
Cc1cc(C)nc(SCC(=O)N/N=C/c2cccn2-c2cccc(C(F)(F)F)c2)n1	CCHF vOTU inh-1 30.1 (no result: SSB-PriA inh, Sa ugtP lethal, RN4220 kill) | CCHF vOTU inh-2 inactive
O=C(CSc1nnc2sc3ccccc3n12)N1CCCCC1	none (no result: DUSP3 inh, Sa ugtP lethal, CCHF vOTU inh-1, RN4220 kill)
Cn1nc(CNC(=O)c2cc(C3CC3)on2)c2c1CCOC2	none (no result: DUSP3 inh, Sa ugtP lethal, CCHF vOTU inh-1, RN4220 kill)
CC1CCc2c(sc(NC(=O)c3ccco3)c2C(=O)O)C1 (stereo not given)	CCHF vOTU inh-1 32 | CCHF vOTU inh-2 inactive
Cc1ccc(NC(=O)CSc2nnc(NC(=O)c3ccco3)s2)c(C)c1	none (no result: DUSP3 inh, Sa ugtP lethal, CCHF vOTU inh-1, RN4220 kill)
O=C(O)c1ccc(NC2=C/C(=N/S(=O)(=O)c3ccccc3)c3ccccc3C2=O)cc1	CCHF vOTU inh-1 108.5 (no result: SSB-PriA inh, Sa ugtP lethal, RN4220 kill) | CCHF vOTU inh-2 113.4
O=C(O)c1ccc(NC2=C/C(=N/S(=O)(=O)c3cccs3)c3ccccc3C2=O)cc1	CCHF vOTU inh-1 110.1 (no result: DUSP3 inh, SSB-PriA inh, Sa ugtP lethal, RN4220 kill) | CCHF vOTU inh-2 104.8
CC(=NNC(=S)Nc1cccc(Cl)c1)c1ccccn1	CCHF vOTU inh-1 29.7 (no result: DUSP3 inh, Sa ugtP lethal, RN4220 kill) | CCHF vOTU inh-2 inactive
CSCC(C)(O)CNC(=O)CSc1ccc(F)cc1 (stereo not given)	none (no result: DUSP3 inh, Sa ugtP lethal, CCHF vOTU inh-1, RN4220 kill)
O=c1[nH]c(Nc2ccccc2)cc2cc(Br)ccc12	CCHF vOTU inh-1 101.3 (no result: DUSP3 inh) | CCHF vOTU inh-2 97.6
Cn1nc(C(=O)NC2CC3CCC(C2)N3S(C)(=O)=O)ccc1=O (stereo not given)	none (no result: DUSP3 inh, Sa ugtP lethal, CCHF vOTU inh-1, RN4220 kill)
O=C(c1ccc(Cn2ccnc2)cc1)N1CCC(Oc2ncccc2Cl)CC1	none (no result: DUSP3 inh, Sa ugtP lethal, CCHF vOTU inh-1, RN4220 kill)
CC(=O)c1ccc(S(=O)(=O)Nc2ccc(N3CCOCC3)cc2)cc1	none
O=C(NCc1ccc(C(=O)c2ccco2)s1)c1ccoc1	none (no result: DUSP3 inh, Sa ugtP lethal, CCHF vOTU inh-1, RN4220 kill)
O=C(NCCOCCO)C(=O)Nc1c2c(nn1-c1ccc(F)cc1)CS(=O)(=O)C2	none (no result: DUSP3 inh, Sa ugtP lethal, CCHF vOTU inh-1, RN4220 kill)
COc1ccc(OC)c(Nc2cc3ccccc3c(=O)[nH]2)c1	CCHF vOTU inh-1 98.8 (no result: DUSP3 inh) | CCHF vOTU inh-2 90.4
O=C1C=C(N2CCCCC2)c2ccccc2C1=O	CCHF vOTU inh-1 81.8 (no result: DUSP3 inh) | CCHF vOTU inh-2 81.5
CCCCNC(=O)c1nc(C2CCN(S(=O)(=O)c3ccc(Cl)cc3)CC2)oc1-c1ccccc1	none (no result: DUSP3 inh, SSB-PriA inh, Sa ugtP lethal, RN4220 kill)
CCCCNC(=O)c1nc(C2CCN(S(=O)(=O)c3csc(C(=O)O)c3)CC2)oc1-c1ccccc1	CCHF vOTU inh-1 29.6 (no result: DUSP3 inh, SSB-PriA inh, Sa ugtP lethal, RN4220 kill) | CCHF vOTU inh-2 inactive
COc1nccnc1O[C@H]1CCCN(C(=O)c2ccno2)C1	none (no result: DUSP3 inh, Sa ugtP lethal, CCHF vOTU inh-1, RN4220 kill)
CCc1ccccc1Nc1nc(-c2cccnc2)cs1	none
CN(C)c1cccc2c(S(=O)(=O)Nc3ccccn3)cccc12	CCHF vOTU inh-1 37.5 | CCHF vOTU inh-2 inactive
Cc1ccc(NC2=C(N3CCOCC3)C(=O)c3ccccc3C2=O)cc1	CCHF vOTU inh-1 108 | CCHF vOTU inh-2 101
